PfM18AAP inh: PfM18AAP inhibitors, malaria aminopeptidase, primary screen, biochemical, QFRET, recombinant enzyme. 290,000 compounds, 1.2% hits. inhibition, % at 7.35 µM. H-Glu-NHMec fluorogenic cleavage. M18 aspartyl aminopeptidase (Plasmodium falciparum 3D7). AID 1822, 2009;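 active = inhibition above the campaign mean inhibition over all tested compounds plus 3 SD, cut at about 28% in these data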
ALR H2O2 inh: inhibitors of human ALR sulfhydryl oxidase, primary screen, biochemical, H2O2 detection, HRP-luminol luminescence, single point. FAD-linked sulfhydryl oxidase ALR (Homo sapiens), P55789. purified ALR, DTT oxidation. inhibition, % (concentration not given with the values). 290,000 compounds, 3.8% hits. AID 485317, 2010;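 active = mean replicate inhibition above about 79%, with every replicate also reaching it, limit read from the data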
Target sequence (P55789 whole entry, looked up): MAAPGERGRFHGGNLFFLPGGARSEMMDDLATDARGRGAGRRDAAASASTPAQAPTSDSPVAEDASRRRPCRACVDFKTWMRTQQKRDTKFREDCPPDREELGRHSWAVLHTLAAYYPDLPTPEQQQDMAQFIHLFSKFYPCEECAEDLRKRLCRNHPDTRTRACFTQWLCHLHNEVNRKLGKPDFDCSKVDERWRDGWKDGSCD
SUMO Mot1 rescue: yeast Mot1-301 growth rescue at high temperature, primary screen, SUMOylation pathway inhibitor project, S. cerevisiae, ATP luminescence, 38.5C. S. cerevisiae Mot1-301 growth rescue; percent above DMSO median, 100 means doubled. growth rescue, % at 18.8 µM. 320,000 compounds, 1% hits. AID 2716, 2010;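 active = every valid replicate shows activation above 250% relative to neutral control wells; inactive = the rest, any valid replicate at or below 250%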
HIF act: HIF pathway transcriptional activators, primary screen, cell-based, U2OS HRE-luciferase, luminescence | U2OS HRE-luciferase reporter; normalized: DMSO 0%, desferrioxamine 100% | activation, % at 7.5 µM (by protocol) | 300,000 compounds, 0.32% hits;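 active = mean activation of at least 10% of the iron chelator positive control signal, with at least half of replicates also reaching 10%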
Each line names hits and unclear results; the compound was inactive in the other large screens. Shown are actives, neighbours in structure and some others; about 5.3% of the full set was active somewhere.

Cc1ccc(/C=N/Nc2cc(C)nc(N3CCOCC3)n2)cc1	none
N/C(=N\O)c1ccc(Oc2ccccc2Cl)c([N+](=O)[O-])c1	ALR H2O2 inh 98
C(/CCc1ccccc1)=N\Nc1nc2ccccc2[nH]1	ALR H2O2 inh 98, HIF act inconclusive
O=C(COC(=O)COc1ccc(Nc2ccccc2)cc1)NCc1ccco1	ALR H2O2 inh 100
CCN(CC)CCNC(=O)C(=O)NCC1OCCN1S(=O)(=O)c1ccc2c(c1)OCCO2 (configuration not stated)	none
NNC(=O)c1sc2cc(C(F)(F)F)cnc2c1-c1cccnc1	none
CCN(CCNC(=O)c1ccc(CSc2nc3ccncc3[nH]2)cc1)c1ccccc1	ALR H2O2 inh 98
O=C(NNC(=O)c1ccc(-n2cncn2)c([N+](=O)[O-])c1)c1cccc(Cl)c1	none (no result: PfM18AAP inh)
OC(COC(c1ccccc1)c1ccccc1)CN1CCOCC1 (configuration not stated)	none
COc1ccc(C(=O)N2CCCC(Nc3ccc(C)c(C)c3)C2)cc1 (configuration not stated)	ALR H2O2 inh 98
Brc1c(CSc2nc3ccccc3o2)nc2ncccn12	ALR H2O2 inh 100 (no result: SUMO Mot1 rescue)
Cc1c(C)n(CC(O)CNc2ccccc2)c2ccccc12 (configuration not stated)	ALR H2O2 inh 98
COc1cccc(N2CCN(c3ccc4nnc(CCC(=O)N5CCC(C)CC5)n4n3)CC2)c1	ALR H2O2 inh 99
CCn1c(-c2ccc3[nH]c(C)c(C)c3c2)n[nH]c1=S	ALR H2O2 inh 98.1
CCOc1ccc2c(c1)n(CO)c(=S)n2CO	ALR H2O2 inh 100
CC(=O)c1cccc(Oc2cc(NN3CCCCC3)c([N+](=O)[O-])cc2[N+](=O)[O-])c1	ALR H2O2 inh 92.8
C=CCn1c(=NC(=O)c2ccc(S(=O)(=O)N3CCCc4ccccc43)cc2)sc2cc(S(N)(=O)=O)ccc21	none
Cc1cc(-c2nnnn2-c2cc(Cl)cc(Cl)c2)no1	HIF act 12.5
COc1cccc(/C=N/n2c(-c3cc(C)[nH]n3)n[nH]c2=S)c1O	ALR H2O2 inh 98
COc1ccc(NC2CCCN(Cc3cccc4cnccc34)C2)cc1OC (configuration not stated)	ALR H2O2 inh 95
Cc1cc(C)cc(C(=O)NCC(=O)OCC(=O)NCc2ccco2)c1	PfM18AAP inh 31
CCOC(=O)C(CSCC(=O)c1ccc(Br)cc1)NC(=O)OC(C)(C)C (configuration not stated)	ALR H2O2 inh 99
COc1ccc(S(=O)(=O)n2ccnc2C)c(C)c1C	none
CC(C)(O)C#Cc1ccc(C(=O)N2CCC(C(N)=O)(N3CCCCC3)CC2)o1	none (no result: ALR H2O2 inh, SUMO Mot1 rescue)
COc1cccc(/C=N/n2c(-c3n[nH]c4c3CCC4)n[nH]c2=S)c1O	ALR H2O2 inh 97
COc1ccc(CCNC(=S)c2ccccc2)cc1OC	none
CCOC(=O)c1sc(NC(=S)NC(=O)C2CC2)cc1C	HIF act 72
CC(=O)c1sc(NC(=O)C2(F)C(F)(F)C(F)(F)C(F)(F)C(F)(F)C2(F)F)nc1C	none (no result: HIF act)
CC1CCCCN1C(=O)COC(=O)c1cc([N+](=O)[O-])ccc1N1CCOCC1 (configuration not stated)	none (no result: PfM18AAP inh)
Cc1ccc(-c2nc(CSCC(=O)NCCN3CCN(Cc4ccccc4)CC3)c(C)o2)cc1	ALR H2O2 inh 99
CCCSc1nc(N)c2c3c(sc2n1)CN(C)CC3	none
CC(C)c1nc2sc(C(=O)O)c(N)c2c2c1CCCC2	none
CN(C)S(=O)(=O)c1ccc(C(=O)Oc2cc(=O)[nH]c3ccccc23)cc1	SUMO Mot1 rescue 465.1
COc1ccc(/C=N/c2oc(-c3ccccc3)cc2C#N)cc1	ALR H2O2 inh 97.5
Cc1cccc(NC(=O)c2cn(-c3ccccc3)nc2-c2ccccc2)c1	none
CC(=O)NN1C(=O)/C(=C\c2ccc(O)cc2)SC1=S	ALR H2O2 inh 99
Cc1occc1C(=O)N/N=C/c1ccc2c(c1)OCO2	none
Nc1ccc2nc(COc3ccccc3)[nH]c2c1	ALR H2O2 inh 91.1
Cc1ccc(-c2cc(-c3ccccc3Cl)[nH]n2)c(O)c1	none
CC(C)c1ccc(/C=C/C(=O)NC(=S)NN2CCOCC2)cc1	ALR H2O2 inh 80.4 (no result: HIF act)
C=CC[n+]1c(-c2ccc(Cl)cc2Cl)csc1Nc1ccc(NC(C)=O)cc1	none
O=C(O)c1ccccc1C(=O)Nc1ccc(Nc2ccc([N+](=O)[O-])cc2[N+](=O)[O-])cc1	ALR H2O2 inh 96
Cc1cc(-c2n[nH]c(=S)n2/N=C/c2ccc(Br)s2)n[nH]1	ALR H2O2 inh 97
Fc1ccc(-c2nnc(SCc3ncc(-c4ccccc4)o3)n2CC2CCCO2)cc1 (configuration not stated)	none (no result: ALR H2O2 inh)
O=C(NCCN1CCOCC1)c1ccc(CSc2nc3ccncc3n2Cc2ccc(F)cc2)cc1	ALR H2O2 inh 98.8
Cc1cccc(-n2c(N)cc(=O)nc2SCC(=O)Nc2nnc(CC(C)C)s2)c1	none (no result: ALR H2O2 inh, SUMO Mot1 rescue)
CN(C(=O)/C=C/c1ccccc1)C1CCCCC1	none (no result: PfM18AAP inh)
c1ccc(-c2nc(N3CCOCC3)cc(N3CCOCC3)n2)cc1	none
C[n+]1ccc(/C=N/Nc2nc(Cl)c(C#N)c(Cl)c2Cl)cc1	ALR H2O2 inh 82
Cc1c(O)nc(SCC(=O)Nc2nccs2)n(-c2ccccc2F)c1=O	ALR H2O2 inh 99
Cc1nn(CCCC(=O)NC2CCC(C)CC2)c(=O)c2nn(-c3ccccc3)c(C)c12 (configuration not stated)	none
COc1ccc2cc(S(=O)(=O)n3cnc(C)c3)ccc2c1	ALR H2O2 inh 98
O=C(NCc1ccco1)c1cc2ccc(O)cc2oc1=O	PfM18AAP inh 28
O=C(CSc1nc(O)cc(=O)n1-c1ccccc1)c1ccc(Br)cc1	ALR H2O2 inh 98
O=S(=O)(NCCS(=O)(=O)N1CCN(c2ccccc2)CC1)c1ccccc1	none
O=[N+]([O-])c1ccc(-c2cn(-c3ccccc3)c(=S)[nH]2)cc1	none
CCOCCCN(C)C1CCN(C(=O)c2oc3ccccc3c2NC(=O)c2cccc([N+](=O)[O-])c2)CC1	none
O=C1CCCCN1CCc1c[nH]c2ccccc12	ALR H2O2 inh 87
COc1ccc(Cl)cc1CSc1n[nH]c(C)n1	none
Cc1ccc(C(=O)Nc2cccc([N+](=O)[O-])c2)cc1S(=O)(=O)Nc1ccc(C(=O)O)cc1	ALR H2O2 inh 82.2
O=C(c1ccc(Br)cc1)c1cc2ccc(O)cc2oc1=O	ALR H2O2 inh 97
COCCn1cnnc1SCC(=O)c1ccc(S(=O)(=O)N2CCCC2)cc1	ALR H2O2 inh 87
CCN(CC)S(=O)(=O)c1cccc(C(=O)N/N=C(\C)c2ccc(O)cc2O)c1	ALR H2O2 inh 86.3, HIF act 12.8
CC(C)OCC(O)CCc1n[nH]c(=S)n1-c1ccccc1 (configuration not stated)	ALR H2O2 inh 88
COC(=O)c1ccc2c(=O)n(Cc3ccco3)c(SCC(=O)Nc3ccc(C)c(Cl)c3)nc2c1	ALR H2O2 inh 100
CCn1nc(NS(=O)(=O)c2ccccc2[N+](=O)[O-])c2cc3ccc(C)cc3nc21	none
COC(=O)/N=C/c1c(NCc2ccccc2)nc2c(C)cccn2c1=O	ALR H2O2 inh inconclusive
CC(C)C(=O)N(Nc1nc2ccccc2s1)C(=O)C(C)C	none
O=C(COC(=O)c1ccccn1)NCc1cccs1	none (no result: PfM18AAP inh)
S=C1NC2=C(CCC/C2=C\c2ccccc2)C(c2ccccc2)N1 (configuration not stated)	none
O=C1c2ccccc2CSc2c(O)cccc21	ALR H2O2 inh 80 (no result: PfM18AAP inh)
Clc1ccc(-c2nc3ccncc3[nH]2)cc1	PfM18AAP inh 29.1, ALR H2O2 inh 98.7
